Usually inhibition stands for the change of the read-out against control, counted positive when it falls.

Inhibition data for one molecule are collected here from ChEMBL document CHEMBL1961873, “Compounds: GSK PKIS; Assays: Nanosyn kinase panel” (2012).

Assay [1] has as its target Sphingosine kinase 1 (Homo sapiens) (UniProt Q9NYA1). Particulars: at 1 µM.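 Note: mean SPHK1 inhibition value reported from the GSK PKIS kinase panel screen.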
The target of assay [2] is T1, Sphingosine kinase 2 (Homo sapiens) (UniProt Q9NRA0).
T1 sequence (whole entry): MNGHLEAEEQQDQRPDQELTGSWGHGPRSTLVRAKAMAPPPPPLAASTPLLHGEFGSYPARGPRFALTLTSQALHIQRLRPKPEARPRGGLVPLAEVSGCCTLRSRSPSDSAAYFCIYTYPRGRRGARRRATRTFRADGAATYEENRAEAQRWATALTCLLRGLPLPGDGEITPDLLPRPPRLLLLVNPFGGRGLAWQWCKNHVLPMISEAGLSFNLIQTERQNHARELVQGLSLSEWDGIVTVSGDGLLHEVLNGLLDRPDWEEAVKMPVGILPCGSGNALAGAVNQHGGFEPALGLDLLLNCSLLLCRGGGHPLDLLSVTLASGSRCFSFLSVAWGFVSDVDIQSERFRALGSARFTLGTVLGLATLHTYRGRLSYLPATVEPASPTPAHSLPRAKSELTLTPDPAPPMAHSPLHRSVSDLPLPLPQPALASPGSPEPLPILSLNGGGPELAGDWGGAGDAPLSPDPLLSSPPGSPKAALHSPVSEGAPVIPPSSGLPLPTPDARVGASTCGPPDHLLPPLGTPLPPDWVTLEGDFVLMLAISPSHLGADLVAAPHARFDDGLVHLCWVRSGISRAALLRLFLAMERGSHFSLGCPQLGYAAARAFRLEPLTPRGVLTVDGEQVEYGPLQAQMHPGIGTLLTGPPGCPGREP
Particulars: at 0.1 µM.

Assay [3] concerns the target T1, Sphingosine kinase 2 (Homo sapiens). Particulars: at 1 µM.
In assay [4] the target is Casein kinase II subunit alpha (Homo sapiens) (UniProt P68400). Particulars: at 0.1 µM.
Assay [5] has the same target. Particulars: at 1 µM.
For assay [6], the target named is T2, Inhibitor of nuclear factor kappa-B kinase subunit alpha (Homo sapiens) (UniProt O15111).
T2 sequence (whole entry): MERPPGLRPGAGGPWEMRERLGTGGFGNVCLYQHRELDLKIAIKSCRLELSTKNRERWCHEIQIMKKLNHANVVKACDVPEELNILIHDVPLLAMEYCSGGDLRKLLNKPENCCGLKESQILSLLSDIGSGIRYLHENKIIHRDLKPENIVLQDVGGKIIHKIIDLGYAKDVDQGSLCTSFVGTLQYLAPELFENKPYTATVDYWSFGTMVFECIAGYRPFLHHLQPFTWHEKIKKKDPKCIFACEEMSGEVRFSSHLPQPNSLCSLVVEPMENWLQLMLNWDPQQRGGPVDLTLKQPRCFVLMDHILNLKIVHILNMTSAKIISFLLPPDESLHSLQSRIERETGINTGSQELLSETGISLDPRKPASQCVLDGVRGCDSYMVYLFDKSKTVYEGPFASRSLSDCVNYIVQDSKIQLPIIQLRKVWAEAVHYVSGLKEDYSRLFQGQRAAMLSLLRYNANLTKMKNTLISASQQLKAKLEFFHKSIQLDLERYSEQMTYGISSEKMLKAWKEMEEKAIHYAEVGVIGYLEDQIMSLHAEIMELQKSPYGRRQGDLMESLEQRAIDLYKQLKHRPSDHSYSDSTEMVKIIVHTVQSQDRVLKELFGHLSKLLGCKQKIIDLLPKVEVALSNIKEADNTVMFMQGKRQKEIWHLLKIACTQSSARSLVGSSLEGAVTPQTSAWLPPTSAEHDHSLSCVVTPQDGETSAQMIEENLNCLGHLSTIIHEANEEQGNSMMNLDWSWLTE
Particulars: at 0.1 µM.

Assay [7] deals with T2, Inhibitor of nuclear factor kappa-B kinase subunit alpha (Homo sapiens). Particulars: at 1 µM.
Assay [8] addresses T3, Inhibitor of nuclear factor kappa-B kinase subunit beta (Homo sapiens) (UniProt O14920).
T3 sequence (whole entry): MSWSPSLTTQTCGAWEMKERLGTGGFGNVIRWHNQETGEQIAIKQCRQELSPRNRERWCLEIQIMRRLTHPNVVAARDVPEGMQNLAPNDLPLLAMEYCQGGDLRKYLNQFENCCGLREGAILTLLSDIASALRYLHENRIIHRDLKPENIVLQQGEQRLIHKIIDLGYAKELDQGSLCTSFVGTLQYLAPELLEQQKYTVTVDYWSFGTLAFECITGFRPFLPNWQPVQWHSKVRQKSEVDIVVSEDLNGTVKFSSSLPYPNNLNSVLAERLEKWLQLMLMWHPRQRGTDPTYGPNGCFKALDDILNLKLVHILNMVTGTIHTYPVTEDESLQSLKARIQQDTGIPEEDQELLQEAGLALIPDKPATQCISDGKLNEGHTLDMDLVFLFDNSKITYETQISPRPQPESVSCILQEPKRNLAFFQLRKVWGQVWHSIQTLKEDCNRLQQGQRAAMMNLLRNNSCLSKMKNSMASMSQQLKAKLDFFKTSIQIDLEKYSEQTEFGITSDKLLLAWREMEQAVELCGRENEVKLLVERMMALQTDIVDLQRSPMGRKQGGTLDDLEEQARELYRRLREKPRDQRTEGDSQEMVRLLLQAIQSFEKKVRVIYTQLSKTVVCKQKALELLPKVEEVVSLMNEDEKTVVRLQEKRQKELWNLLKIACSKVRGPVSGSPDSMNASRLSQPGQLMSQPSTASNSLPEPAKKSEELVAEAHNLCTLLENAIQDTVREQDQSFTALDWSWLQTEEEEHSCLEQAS
Particulars: at 0.1 µM.

For assay [9], the target named is T3, Inhibitor of nuclear factor kappa-B kinase subunit beta (Homo sapiens). Particulars: at 1 µM.
For assay [10], the target named is T4, Inhibitor of nuclear factor kappa-B kinase subunit epsilon (Homo sapiens) (UniProt Q14164).
T4 sequence (whole entry): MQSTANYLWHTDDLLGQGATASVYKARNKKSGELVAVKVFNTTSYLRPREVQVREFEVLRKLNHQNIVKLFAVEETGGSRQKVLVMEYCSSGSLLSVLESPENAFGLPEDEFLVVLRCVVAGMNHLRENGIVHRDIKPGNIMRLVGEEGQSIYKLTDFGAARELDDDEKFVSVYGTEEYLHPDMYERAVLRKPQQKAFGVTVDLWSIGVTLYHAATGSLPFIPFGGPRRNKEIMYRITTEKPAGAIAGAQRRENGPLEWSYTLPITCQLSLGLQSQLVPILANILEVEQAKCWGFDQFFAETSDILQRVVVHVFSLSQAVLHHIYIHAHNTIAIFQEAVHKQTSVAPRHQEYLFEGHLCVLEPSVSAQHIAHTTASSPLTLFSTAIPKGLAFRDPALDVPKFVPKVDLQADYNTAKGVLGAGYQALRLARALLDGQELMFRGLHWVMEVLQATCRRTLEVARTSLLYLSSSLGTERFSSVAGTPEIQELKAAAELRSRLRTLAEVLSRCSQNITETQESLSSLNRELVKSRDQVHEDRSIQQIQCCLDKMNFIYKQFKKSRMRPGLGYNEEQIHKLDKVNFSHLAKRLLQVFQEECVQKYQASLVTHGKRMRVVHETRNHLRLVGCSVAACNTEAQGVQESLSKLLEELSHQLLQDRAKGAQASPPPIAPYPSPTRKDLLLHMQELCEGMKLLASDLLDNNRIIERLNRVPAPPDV
Particulars: at 0.1 µM.

Assay [11] has as its target T4, Inhibitor of nuclear factor kappa-B kinase subunit epsilon (Homo sapiens). Particulars: at 1 µM.
Assay [12] has as its target T5, Serine/threonine-protein kinase Nek1 (Homo sapiens) (UniProt Q96PY6).
T5 sequence (whole entry): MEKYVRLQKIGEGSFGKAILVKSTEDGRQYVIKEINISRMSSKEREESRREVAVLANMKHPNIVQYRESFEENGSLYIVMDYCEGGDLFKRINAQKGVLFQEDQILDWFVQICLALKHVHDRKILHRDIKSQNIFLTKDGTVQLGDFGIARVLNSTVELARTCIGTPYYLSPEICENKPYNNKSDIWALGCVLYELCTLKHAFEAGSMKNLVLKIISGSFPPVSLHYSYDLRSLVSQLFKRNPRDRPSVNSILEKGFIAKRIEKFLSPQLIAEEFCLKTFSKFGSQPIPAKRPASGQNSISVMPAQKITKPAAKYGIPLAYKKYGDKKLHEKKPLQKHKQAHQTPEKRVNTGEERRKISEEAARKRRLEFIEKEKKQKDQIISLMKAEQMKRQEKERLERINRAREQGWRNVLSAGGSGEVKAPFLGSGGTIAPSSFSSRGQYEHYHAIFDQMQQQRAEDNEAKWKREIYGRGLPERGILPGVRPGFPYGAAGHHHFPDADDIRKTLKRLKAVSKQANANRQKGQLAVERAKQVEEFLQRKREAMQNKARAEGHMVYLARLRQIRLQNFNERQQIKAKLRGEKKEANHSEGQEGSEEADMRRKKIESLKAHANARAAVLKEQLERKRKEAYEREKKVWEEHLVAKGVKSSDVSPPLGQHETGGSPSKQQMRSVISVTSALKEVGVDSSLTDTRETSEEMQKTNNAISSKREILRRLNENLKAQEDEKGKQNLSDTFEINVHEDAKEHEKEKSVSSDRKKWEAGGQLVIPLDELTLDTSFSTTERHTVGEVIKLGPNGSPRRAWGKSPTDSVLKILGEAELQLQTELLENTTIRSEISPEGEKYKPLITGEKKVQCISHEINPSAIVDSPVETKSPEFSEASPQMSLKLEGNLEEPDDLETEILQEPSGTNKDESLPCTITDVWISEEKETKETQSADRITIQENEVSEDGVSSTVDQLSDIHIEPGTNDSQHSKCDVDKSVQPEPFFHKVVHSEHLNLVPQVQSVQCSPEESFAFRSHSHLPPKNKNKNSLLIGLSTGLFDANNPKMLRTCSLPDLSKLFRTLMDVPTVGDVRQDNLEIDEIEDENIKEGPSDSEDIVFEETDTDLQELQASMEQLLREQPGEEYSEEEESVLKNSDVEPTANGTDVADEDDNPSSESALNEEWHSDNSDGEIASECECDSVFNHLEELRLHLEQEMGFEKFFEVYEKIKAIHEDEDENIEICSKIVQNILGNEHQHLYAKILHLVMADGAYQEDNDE
Particulars: at 0.1 µM.

The target of assay [13] is T5, Serine/threonine-protein kinase Nek1 (Homo sapiens). Particulars: at 1 µM.
In assay [14] the target is T6, Serine/threonine-protein kinase Nek2 (Homo sapiens) (UniProt P51955).
T6 sequence (whole entry): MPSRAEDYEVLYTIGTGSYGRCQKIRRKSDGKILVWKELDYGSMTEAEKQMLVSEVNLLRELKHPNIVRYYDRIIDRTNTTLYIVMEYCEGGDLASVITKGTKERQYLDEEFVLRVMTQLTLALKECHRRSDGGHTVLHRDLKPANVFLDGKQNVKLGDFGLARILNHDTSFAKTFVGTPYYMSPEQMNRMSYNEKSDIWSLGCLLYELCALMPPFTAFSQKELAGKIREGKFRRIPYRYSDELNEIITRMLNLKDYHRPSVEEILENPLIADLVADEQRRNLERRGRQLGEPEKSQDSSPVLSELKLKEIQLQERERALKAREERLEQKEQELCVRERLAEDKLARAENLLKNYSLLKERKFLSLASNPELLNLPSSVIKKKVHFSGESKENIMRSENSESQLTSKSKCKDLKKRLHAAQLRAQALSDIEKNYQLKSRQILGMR
Particulars: at 0.1 µM.

Assay [15] addresses T6, Serine/threonine-protein kinase Nek2 (Homo sapiens). Particulars: at 1 µM.
For assay [16], the target named is Serine/threonine-protein kinase Nek6 (Homo sapiens) (UniProt Q9HC98). Particulars: at 0.1 µM.
For assay [17] the target is unchanged. Particulars: at 1 µM.
Assay [18] addresses Serine/threonine-protein kinase Nek7 (Homo sapiens) (UniProt Q8TDX7). Particulars: at 0.1 µM.
Assay [19] has the same target. Particulars: at 1 µM.
The target of assay [20] is T7, Serine/threonine-protein kinase Nek9 (Homo sapiens) (UniProt Q8TD19).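 Note: reported value is the mean percent inhibition of NEK9.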
T7 sequence (whole entry): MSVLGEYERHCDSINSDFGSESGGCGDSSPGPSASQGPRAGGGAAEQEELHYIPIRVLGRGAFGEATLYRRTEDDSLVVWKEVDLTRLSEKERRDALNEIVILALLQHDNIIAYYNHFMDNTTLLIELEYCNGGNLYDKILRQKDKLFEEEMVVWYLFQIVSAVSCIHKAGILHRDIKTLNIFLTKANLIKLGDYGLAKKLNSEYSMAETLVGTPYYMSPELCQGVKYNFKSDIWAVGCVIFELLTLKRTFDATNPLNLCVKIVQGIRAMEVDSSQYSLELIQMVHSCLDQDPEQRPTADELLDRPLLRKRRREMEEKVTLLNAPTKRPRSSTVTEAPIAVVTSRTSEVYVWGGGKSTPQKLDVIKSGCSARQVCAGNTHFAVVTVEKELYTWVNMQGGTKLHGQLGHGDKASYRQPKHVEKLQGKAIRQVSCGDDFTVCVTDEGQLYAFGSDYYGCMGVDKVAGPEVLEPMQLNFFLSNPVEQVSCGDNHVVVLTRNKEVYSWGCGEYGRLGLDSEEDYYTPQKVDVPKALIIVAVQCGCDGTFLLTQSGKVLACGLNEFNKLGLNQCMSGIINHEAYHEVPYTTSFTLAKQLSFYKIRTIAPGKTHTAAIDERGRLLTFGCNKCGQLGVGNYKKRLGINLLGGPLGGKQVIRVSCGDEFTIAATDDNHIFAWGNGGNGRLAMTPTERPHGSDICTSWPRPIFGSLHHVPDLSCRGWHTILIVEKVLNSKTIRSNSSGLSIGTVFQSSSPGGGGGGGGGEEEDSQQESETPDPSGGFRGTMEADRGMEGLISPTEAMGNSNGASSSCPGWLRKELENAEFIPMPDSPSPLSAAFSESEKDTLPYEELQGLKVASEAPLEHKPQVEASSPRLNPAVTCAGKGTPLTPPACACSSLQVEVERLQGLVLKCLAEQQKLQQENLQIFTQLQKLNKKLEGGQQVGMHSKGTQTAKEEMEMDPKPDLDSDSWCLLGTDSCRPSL
Particulars: at 0.1 µM.

Chain of Casein kinase II subunit alpha (Homo sapiens) (P68400 whole entry, looked up): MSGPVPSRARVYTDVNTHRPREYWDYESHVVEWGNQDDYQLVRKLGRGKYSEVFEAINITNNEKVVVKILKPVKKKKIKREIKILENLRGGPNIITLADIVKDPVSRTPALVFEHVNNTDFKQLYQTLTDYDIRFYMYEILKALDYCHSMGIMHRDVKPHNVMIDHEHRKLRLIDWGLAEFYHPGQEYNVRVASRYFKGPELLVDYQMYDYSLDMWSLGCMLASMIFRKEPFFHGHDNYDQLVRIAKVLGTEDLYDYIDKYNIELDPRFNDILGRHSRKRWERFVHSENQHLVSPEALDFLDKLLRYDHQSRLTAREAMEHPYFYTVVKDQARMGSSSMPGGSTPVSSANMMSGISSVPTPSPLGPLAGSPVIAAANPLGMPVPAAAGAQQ
Chain of Serine/threonine-protein kinase Nek6 (Homo sapiens) (Q9HC98 whole entry): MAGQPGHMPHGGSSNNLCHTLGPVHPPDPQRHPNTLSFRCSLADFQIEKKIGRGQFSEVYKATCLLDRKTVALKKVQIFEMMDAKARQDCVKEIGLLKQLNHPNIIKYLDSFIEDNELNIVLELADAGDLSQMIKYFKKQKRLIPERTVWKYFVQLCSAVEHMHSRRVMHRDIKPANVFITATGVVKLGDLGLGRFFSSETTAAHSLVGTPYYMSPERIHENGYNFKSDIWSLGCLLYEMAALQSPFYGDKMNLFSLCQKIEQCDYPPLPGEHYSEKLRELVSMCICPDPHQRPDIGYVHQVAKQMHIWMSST
Chain of Serine/threonine-protein kinase Nek7 (Homo sapiens) (Q8TDX7 whole entry, looked up): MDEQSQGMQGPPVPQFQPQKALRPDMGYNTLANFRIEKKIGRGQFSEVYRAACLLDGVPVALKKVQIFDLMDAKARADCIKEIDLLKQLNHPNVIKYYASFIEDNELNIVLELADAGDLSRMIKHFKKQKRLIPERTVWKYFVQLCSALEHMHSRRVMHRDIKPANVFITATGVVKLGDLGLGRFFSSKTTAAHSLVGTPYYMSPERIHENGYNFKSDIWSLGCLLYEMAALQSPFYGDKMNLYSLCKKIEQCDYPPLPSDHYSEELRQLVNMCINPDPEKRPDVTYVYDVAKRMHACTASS
Chain of Sphingosine kinase 1 (Homo sapiens) (Q9NYA1 whole entry): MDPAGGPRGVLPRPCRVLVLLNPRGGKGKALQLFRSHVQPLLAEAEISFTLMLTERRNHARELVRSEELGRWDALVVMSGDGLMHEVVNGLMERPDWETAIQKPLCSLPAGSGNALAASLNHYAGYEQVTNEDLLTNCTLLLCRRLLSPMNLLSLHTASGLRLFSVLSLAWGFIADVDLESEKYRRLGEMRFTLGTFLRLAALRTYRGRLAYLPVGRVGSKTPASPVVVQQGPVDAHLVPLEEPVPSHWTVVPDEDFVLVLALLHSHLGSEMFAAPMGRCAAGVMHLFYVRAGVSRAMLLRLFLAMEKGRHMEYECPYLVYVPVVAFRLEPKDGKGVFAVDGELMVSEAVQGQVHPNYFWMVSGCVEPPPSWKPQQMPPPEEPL

Regarding `C#Cc1cccc(Nc2ncnc3ccc(OCCCCNCCS(C)(=O)=O)cc23)c1`, the inhibition in assay [1] is -0.99%; in assay [2] it was -0.09%; in [3], 0.04%; in assay [4] it was 4.02%; in [5] it was 9.21%; in [6], 5.89%. The inhibition in [7] was 12.2%; in [8], 6.73%; in assay [9], 9.06%; in assay [10] it was 7.86%; in assay [11] it was 9.33%; in assay [12], 3.06%. The inhibition came to 8.52% in assay [13]; 5.28% in [14]; 6.09% in assay [15]; 3.67% in assay [16]; 3.84% in [17]; 4.76% in assay [18]. Moreover, the inhibition in assay [19] is 3.44%; in assay [20], 8.12%.
